Reference: the supplement of paper PMC10849652
The full data set covers some 7,900 targets. This sample favours those with a hit. About 0.6% of all pairs of compound and target were hits. Unmarked numbers belong to inactive results.

What was measured:
Assay in all cases: log2 fold change, soluble protein after heating vs DMSO (PISA); higher = thermal stabilisation; K562 cells, 10 uM, 30 min; active = over 0.2 and 3.5 SD of the protein, either way, in both replicates (recomputed)
[1] = compound: COC1=CC=C(C=C1)CN2C=CC3=C2C=C(C=C3)C(=O)NO
In short: (§1)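 Soluble protein was defined as the supernatant after 21,000xg for 90 min. It came from K562 cells at 2×10^6 cells/mL given 10 μM compound for 30 min, heated in aliquots for 3 min across 48°C-58°C, pooled, and extracted in PBS with 0.5% NP-40 at 4°C, and was quantified by TMTpro 16plex LC-MS/MS with equalised channel sums. Thermal stability against control samples, from duplicates, is reported as log2 fold change.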

[2] = compound: CON(C)C(=O)N1N=C(c2cc(F)ccc2F)S[C@@]1(CCCN)c1ccccc1 [filanesib]
In short: as §1

[3] = compound: CO[C@H]1C[C@@H]2CC[C@@H](C)[C@@](O)(O2)C(=O)C(=O)N2CCCC[C@H]2C(=O)O[C@H]([C@H](C)C[C@@H]2CC[C@H](n3cnnn3)[C@H](OC)C2)CC(=O)[C@H](C)/C=C(\C)[C@@H](O)[C@@H](OC)C(=O)[C@H](C)C[C@H](C)/C=C/C=C/C=C/1C [zotarolimus]
In short: as §1

[4] = compound: COc1cc(C(=O)O)ccc1NC(=O)[C@@H]1N[C@@H](CC(C)(C)C)[C@](C#N)(c2ccc(Cl)cc2F)[C@H]1c1cccc(Cl)c1F [idasanutlin]
In short: as §1

[5] = compound: COc1cc(Nc2ncc3c(n2)-c2ccc(Cl)cc2C(c2c(F)cccc2OC)=NC3)ccc1C(=O)O [alisertib]
In short: as §1

[6] = compound: COc1cc2nc(-c3cc(F)ccc3O)nc(N[C@@H]3CNC[C@H]3C(C)(C)O)c2cc1OC
In short: as §1

[7] = compound: COc1cccc2cc(-c3nc([C@H]4CC[C@H](C(=O)O)CC4)n4ncnc(N)c34)[nH]c12
In short: as §1

[8] = compound: CS(=O)(=O)CCNCc1ccc(-c2ccc3ncnc(Nc4ccc(OCc5cccc(F)c5)c(Cl)c4)c3c2)o1 [lapatinib]
In short: as §1

[9] = compound: COc1cc2ncnc(Nc3ccc(F)c(Cl)c3)c2cc1OCCCN1CCOCC1 [gefitinib]
In short: as §1

[10] = compound: CS(=O)(=O)N1CCN(Cc2cc3nc(-c4cccc5[nH]ncc45)nc(N4CCOCC4)c3s2)CC1 [pictilisib]
In short: as §1

UniProt Q99807, sequence (Q99807 whole entry, looked up): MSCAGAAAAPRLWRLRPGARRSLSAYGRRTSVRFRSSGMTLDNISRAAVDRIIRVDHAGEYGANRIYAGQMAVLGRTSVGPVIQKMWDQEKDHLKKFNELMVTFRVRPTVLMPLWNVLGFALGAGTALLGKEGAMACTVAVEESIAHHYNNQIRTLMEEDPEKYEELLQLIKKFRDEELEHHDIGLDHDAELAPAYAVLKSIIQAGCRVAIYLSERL
UniProt Q9UJA2, sequence (Q9UJA2 whole entry, looked up): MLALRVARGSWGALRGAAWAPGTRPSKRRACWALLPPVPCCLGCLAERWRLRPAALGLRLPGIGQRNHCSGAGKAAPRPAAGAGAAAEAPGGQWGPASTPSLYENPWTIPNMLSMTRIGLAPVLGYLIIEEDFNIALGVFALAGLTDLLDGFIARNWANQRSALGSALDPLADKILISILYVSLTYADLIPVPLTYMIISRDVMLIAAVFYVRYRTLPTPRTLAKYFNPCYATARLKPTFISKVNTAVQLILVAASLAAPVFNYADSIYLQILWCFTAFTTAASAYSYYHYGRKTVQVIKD
UniProt Q9H9S4, sequence (Q9H9S4 whole entry, looked up): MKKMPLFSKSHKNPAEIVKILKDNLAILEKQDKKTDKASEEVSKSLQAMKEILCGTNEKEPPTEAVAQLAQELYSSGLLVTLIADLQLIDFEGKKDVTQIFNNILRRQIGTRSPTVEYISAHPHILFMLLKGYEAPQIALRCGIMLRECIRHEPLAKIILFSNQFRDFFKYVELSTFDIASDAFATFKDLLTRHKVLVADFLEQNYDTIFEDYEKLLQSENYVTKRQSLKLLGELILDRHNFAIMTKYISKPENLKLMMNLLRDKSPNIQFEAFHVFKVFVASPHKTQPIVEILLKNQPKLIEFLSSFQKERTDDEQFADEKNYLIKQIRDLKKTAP
UniProt Q7Z4R8, sequence (Q7Z4R8 whole entry, looked up): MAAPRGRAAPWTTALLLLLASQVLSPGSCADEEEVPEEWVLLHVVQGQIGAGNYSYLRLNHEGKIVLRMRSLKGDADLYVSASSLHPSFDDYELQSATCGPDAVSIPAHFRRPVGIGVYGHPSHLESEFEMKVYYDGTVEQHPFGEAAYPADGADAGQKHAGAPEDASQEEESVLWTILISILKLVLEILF
UniProt Q6ZU80, sequence (Q6ZU80 whole entry, looked up): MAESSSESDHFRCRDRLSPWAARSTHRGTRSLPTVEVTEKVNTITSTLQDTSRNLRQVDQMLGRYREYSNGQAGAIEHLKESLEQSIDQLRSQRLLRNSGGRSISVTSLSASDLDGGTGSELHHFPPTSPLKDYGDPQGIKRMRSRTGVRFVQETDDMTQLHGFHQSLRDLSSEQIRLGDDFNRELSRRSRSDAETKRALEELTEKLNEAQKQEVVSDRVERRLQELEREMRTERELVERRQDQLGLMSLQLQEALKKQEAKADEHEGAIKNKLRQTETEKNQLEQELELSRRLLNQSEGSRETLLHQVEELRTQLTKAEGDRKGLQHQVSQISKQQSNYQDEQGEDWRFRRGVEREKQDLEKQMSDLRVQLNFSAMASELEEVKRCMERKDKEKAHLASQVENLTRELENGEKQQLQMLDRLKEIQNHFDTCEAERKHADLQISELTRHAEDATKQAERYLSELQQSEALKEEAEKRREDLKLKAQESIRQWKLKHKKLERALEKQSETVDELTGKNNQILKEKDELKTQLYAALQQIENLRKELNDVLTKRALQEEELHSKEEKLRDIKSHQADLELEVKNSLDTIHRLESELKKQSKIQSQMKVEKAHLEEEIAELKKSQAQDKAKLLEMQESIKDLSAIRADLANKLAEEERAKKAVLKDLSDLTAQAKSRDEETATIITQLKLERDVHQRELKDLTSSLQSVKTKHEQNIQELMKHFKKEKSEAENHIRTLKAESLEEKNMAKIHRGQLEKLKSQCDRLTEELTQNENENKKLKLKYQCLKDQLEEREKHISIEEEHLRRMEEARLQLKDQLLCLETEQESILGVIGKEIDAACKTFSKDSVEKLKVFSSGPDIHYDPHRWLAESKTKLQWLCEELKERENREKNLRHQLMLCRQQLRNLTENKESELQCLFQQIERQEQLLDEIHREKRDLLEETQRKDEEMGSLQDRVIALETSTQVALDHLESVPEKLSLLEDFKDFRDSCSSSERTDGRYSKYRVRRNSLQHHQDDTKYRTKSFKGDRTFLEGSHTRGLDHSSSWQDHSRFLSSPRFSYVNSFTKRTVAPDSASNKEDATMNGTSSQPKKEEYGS
UniProt Q00537, sequence (Q00537 whole entry, looked up): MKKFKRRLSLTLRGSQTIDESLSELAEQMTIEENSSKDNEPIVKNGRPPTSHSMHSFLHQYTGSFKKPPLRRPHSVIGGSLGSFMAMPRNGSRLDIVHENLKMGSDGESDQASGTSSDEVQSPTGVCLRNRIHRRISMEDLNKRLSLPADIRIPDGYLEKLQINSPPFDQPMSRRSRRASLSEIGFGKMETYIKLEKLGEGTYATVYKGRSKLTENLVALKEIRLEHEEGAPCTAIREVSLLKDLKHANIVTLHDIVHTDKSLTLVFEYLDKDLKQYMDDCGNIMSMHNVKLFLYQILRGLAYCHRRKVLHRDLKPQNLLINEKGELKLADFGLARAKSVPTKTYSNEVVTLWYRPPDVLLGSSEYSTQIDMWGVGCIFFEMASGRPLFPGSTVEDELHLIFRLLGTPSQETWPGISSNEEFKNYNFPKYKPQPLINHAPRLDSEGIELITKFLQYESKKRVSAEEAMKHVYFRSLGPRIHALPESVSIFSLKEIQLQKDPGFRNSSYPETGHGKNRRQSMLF
UniProt Q8N668, sequence (Q8N668 whole entry, looked up): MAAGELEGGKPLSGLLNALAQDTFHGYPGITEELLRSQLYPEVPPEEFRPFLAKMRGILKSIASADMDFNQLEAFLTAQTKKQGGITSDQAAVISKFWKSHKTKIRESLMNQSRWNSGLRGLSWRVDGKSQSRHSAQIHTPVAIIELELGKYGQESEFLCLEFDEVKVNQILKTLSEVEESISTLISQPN
UniProt Q9BWU1, sequence (Q9BWU1 whole entry, looked up): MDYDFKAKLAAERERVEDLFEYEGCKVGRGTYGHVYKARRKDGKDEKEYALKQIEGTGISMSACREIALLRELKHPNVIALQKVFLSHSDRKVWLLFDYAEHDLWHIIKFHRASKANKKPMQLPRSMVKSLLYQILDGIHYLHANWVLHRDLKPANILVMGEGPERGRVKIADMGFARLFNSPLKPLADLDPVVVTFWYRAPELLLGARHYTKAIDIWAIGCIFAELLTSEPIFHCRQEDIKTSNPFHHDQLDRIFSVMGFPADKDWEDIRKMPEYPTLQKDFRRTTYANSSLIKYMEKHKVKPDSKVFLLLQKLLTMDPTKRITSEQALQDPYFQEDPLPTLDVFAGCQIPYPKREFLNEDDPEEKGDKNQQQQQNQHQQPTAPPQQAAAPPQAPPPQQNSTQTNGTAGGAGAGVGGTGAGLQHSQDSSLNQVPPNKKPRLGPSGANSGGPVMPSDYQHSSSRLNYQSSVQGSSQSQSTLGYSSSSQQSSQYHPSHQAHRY
UniProt Q9Y2V0, sequence (Q9Y2V0 whole entry, looked up): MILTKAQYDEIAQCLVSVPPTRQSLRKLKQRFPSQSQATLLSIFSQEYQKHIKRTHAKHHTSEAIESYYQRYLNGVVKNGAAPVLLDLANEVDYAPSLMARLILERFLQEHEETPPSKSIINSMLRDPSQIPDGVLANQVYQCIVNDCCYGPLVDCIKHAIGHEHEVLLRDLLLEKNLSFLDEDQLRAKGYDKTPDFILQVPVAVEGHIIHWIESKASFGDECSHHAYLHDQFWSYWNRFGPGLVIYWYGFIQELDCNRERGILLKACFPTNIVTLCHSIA
UniProt O95628, sequence (O95628 whole entry, looked up): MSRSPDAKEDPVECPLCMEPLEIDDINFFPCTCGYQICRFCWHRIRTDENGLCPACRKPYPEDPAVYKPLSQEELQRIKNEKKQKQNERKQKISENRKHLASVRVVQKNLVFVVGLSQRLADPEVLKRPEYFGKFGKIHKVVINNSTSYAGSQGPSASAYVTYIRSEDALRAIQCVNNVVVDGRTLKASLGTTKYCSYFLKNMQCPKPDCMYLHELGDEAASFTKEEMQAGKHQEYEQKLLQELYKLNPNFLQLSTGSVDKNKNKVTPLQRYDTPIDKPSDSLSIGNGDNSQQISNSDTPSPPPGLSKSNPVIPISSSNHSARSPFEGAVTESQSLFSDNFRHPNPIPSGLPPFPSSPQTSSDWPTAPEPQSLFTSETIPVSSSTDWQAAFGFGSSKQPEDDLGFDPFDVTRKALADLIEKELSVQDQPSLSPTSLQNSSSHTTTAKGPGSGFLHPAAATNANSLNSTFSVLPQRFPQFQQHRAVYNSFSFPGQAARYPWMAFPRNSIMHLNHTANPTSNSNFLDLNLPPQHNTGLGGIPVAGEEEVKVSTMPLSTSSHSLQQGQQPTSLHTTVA
UniProt Q5BKX5, sequence (Q5BKX5 whole entry, looked up): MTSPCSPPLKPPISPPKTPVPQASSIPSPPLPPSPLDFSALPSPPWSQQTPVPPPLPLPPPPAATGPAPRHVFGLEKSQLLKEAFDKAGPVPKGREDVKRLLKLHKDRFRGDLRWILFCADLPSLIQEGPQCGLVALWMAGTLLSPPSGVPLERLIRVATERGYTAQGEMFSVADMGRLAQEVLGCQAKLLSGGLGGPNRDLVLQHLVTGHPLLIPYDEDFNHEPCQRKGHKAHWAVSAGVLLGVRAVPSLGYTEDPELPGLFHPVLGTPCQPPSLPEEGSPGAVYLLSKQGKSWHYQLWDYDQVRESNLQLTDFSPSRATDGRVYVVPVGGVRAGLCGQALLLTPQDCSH
UniProt O95273, sequence (O95273 whole entry, looked up): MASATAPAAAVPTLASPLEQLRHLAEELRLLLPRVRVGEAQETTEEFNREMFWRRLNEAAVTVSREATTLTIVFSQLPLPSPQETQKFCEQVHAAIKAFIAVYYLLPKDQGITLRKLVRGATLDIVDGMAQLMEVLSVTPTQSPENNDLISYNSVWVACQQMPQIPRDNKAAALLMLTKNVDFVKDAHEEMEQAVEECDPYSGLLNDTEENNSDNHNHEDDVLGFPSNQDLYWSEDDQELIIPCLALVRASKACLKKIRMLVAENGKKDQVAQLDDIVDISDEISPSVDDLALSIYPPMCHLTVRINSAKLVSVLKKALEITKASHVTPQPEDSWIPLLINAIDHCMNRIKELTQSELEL

Row | Target | log2 fold change [1] | log2 fold change [2] | log2 fold change [3] | log2 fold change [4] | log2 fold change [5] | log2 fold change [6] | log2 fold change [7] | log2 fold change [8] | log2 fold change [9] | log2 fold change [10]
1 | CEP128 (UniProt Q6ZU80) | -0.269 | 0.031 | -0.101 | -0.103 | 0.677 (active) | 0.076 | -0.381 | -0.198 |  | 
2 | C1D (UniProt Q13901) | -0.171 | -0.041 |  | 0.12 | -0.138 | -0.101 | -0.027 | 0.006 | 0.043 | 0.012
3 | CIR1 (UniProt Q86X95) | -0.022 | 0.247 | -0.064 | 0.161 | -0.081 | -0.019 | -0.024 | 0.078 |  | -0.365
4 | CSNK1A1 (UniProt P48729) | 0.147 | 0.08 | 0.024 | 0.094 |  | -0.214 | -0.036 | 0.019 | -0.106 | 0.024
5 | COX7C (UniProt P15954) | 0.12 | 0.009 |  | 0.114 | -0.016 | -0.069 | -0.053 | 0.008 | 0.059 | -0.288
6 | CCNC (UniProt P24863) | -0.198 | 0.013 | -0.026 | -0.156 | -0.036 |  | 0.013 |  |  | 0.079
7 | CASP8 isoform 9 (UniProt Q14790) | -0.087 | -0.017 |  | -0.086 | -0.107 | 0.023 | 0.044 | -0.028 | -0.153 | 0.127
8 | CCAR2 isoform 2 (UniProt Q8N163) | -0.038 | 0.024 | 0.063 | -0.065 | -0.072 | -0.187 | -0.042 | 0.04 | -0.03 | -0.034
9 | CNOT1 (UniProt A5YKK6) | 0.002 | -0.019 | 0.02 | -0.032 | -0.022 | 0.053 | -0.031 | 0.02 | -0.021 | -0.046
10 | CRYM-AS1 (UniProt A6NIL9) | 0.159 | 0.047 | 0.146 | -0.364 | 0.037 |  | -0.041 |  | -0.16 | 0.109
11 | CASP9 (UniProt P55211) | 0.095 | 0.169 | -0.043 | -0.008 |  | 0.02 |  | -0.034 | 0.146 | -0.019
12 | CRTC2 (UniProt Q53ET0) | -0.004 | -0.019 |  | 0.086 | 0 | -0.509 (active) | 0.066 | 0.079 | -0.056 | 
13 | CDK8 (UniProt P49336) | 0.03 | 0.008 | -0.044 | -0.136 | -0.137 | -0.105 | -0.005 | -0.047 |  | 0.038
14 | CCM2 isoform 2 (UniProt Q9BSQ5) | -0.093 | 0.026 | 0.057 |  | -0.04 | 0.154 | 0.056 | 0.006 |  | 0.022
15 | C6orf120 (UniProt Q7Z4R8) | 0.003 | -0.053 |  |  |  | -0.135 |  | -0.114 | -0.008 | 
16 | CCDC82 (UniProt Q8N4S0) | -0.356 |  | 0.013 | 0 | 0.034 | -0.013 | -0.102 | 0.043 | 0.052 | 
17 | CRTC1 isoform 2 (UniProt Q6UUV9) | -0.39 (active) | -0.002 |  | -0.021 |  | 0.138 |  | 0.028 |  | -0.013
18 | COQ7 (UniProt Q99807) | 0.001 | -0.098 | -0.081 | 0.026 | 0.115 | 0.011 | 0.031 | 0.042 | 0.055 | 0.074

Row | Target | log2 fold change [1] | log2 fold change [2] | log2 fold change [3] | log2 fold change [4] | log2 fold change [5] | log2 fold change [6] | log2 fold change [7] | log2 fold change [8] | log2 fold change [9] | log2 fold change [10]
19 | CMTR1 (UniProt Q8N1G2) | -0.337 (active) | 0.001 | -0.013 | -0.052 | -0.026 | 0.065 | 0.017 | -0.012 | 0.025 | 0.009
20 | CCDC167 (UniProt Q9P0B6) | -0.054 | -0.024 | -0.027 |  | -0.068 | -0.148 | -0.105 | 0.016 | -0.021 | 0.047
21 | CENPE (UniProt Q02224) | -0.355 | 0.445 | 0.288 | -0.407 |  | -0.068 |  | 0.024 |  | 0.048
22 | C15orf41 (UniProt Q9Y2V0) | -0.057 | -0.021 | -0.096 | -0.023 |  | 0.011 |  | -0.018 |  | 0.047
23 | COMMD1 (UniProt Q8N668) | 0.054 | 0.06 |  |  | -0.151 | 0.029 | -0.04 | -0.029 | -0.01 | 0.006
24 | CRLS1 (UniProt Q9UJA2) | 0.044 | -0.125 | 0.005 |  | -0.071 | -0.229 | 0.075 | 0.046 | 0.021 | -0.029
25 | CAB39L (UniProt Q9H9S4) | -0.063 | -0.07 |  | -0.052 |  | 0.07 |  | 0.057 |  | 0.029
26 | CDK17 isoform 2 (UniProt Q00537) | -0.031 | -0.024 | -0.208 | 0.03 | 0.508 | 0.051 | 0.103 | 0.049 |  | 0.158
27 | C19orf54 (UniProt Q5BKX5) | -0.025 | -0.278 | 0.024 | -0.094 |  | 0.123 |  | -0.125 |  | 0.053
28 | COX17 (UniProt Q14061) | 0.183 | -0.059 | 0.034 | 0.059 | -0.112 |  | 0.02 |  | -0.055 | 0.092
29 | CCND3 (UniProt P30281) |  |  | -0.035 | -0.036 | -0.043 | -0.276 | 0.012 | 0.083 |  | 0.03
30 | CNOT4 isoform 9 (UniProt O95628) | -0.018 |  | -0.373 (active) | -0.334 (active) | 0.018 | 0.106 | 0.019 | -0.083 | 0.053 | 0.045
31 | CCNDBP1 (UniProt O95273) |  | 0.016 | -0.102 | 0.063 | -0.012 |  | 0.125 |  | -0.33 (active) | 0.009
32 | CRMP1 isoform 2 (UniProt Q14194) |  | 0.067 | -0.045 | 0.172 |  |  |  |  | -0.407 | 0.107
33 | COMMD3-BMI1 (UniProt R4GMX3) |  | -0.08 | -0.12 | 0.093 |  | 0.519 (active) |  | -0.445 | -0.029 | 0.135
34 | CLN8 (UniProt Q9UBY8) |  | 0.068 | 0.13 | -0.145 | 0.04 | -0.019 | -0.015 | 0.012 | 0.075 | 
35 | CFAP58 (UniProt Q5T655) |  |  |  |  | -0.156 | 0 | 0.032 | 0.001 |  | 0.122
36 | CDK19 (UniProt Q9BWU1) |  | 0.154 | -0.069 | -0.161 | 0.234 | 0.138 | -0.045 | -0.192 | -0.095 | 0.073
